Hits are enriched below; roughly 7.4% of the tested compounds scored in any of these assays.
SMN2 splice up – SMN2 splice variant enhancement; HEK293 SMN2-luciferase splicing reporter, luminescence, 30-36 h; Potency, µM (top dose mostly 46.1 µM), for the others: at the top dose activity change, positive = activation, actives largely listed as activators; actives 2.8% (n = 210,000); AID 1458; also: % of control where 0% means no effect; nearly all actives have a fitted effect of over 55% in size
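HEK293 cells carry an SMN2 minigene-luciferase reporter in which exon 7 inclusion puts luciferase in frame. Cells were seeded at 2000 cells/well, attached for 10-12 hours, then exposed to compounds for 30-36 hours at 37C before ONE-Glo luminescence.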
Rab9 prom act – activates the Rab9 promoter. AID 485297. actives 2.8% (n = 320,000). Potency, µM (series often up to 9.22 µM), for inactives: top-dose activation, negative = inhibition, usual class: activators. Huh7 Rab9 promoter-luciferase reporter, luminescence, 24 h; also: % of control where 0% means no effect; nearly all actives have a fitted effect of over 60% in size
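Stable Rab9-luc Huh7, 1500 cells/well, 2 h settle; cmpd in DMSO, 24 h, 37 °C/5% CO2; luciferase reagent 10 min RT; luminescence.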
ELG1 genotox – genotoxicity induction in ELG1-luciferase HEK293T cells; actives 1.3% (n = 330,000); Potency, µM (highest dose often 46 µM), for the others: at the top dose activity change, positive = activation, usual class: activators; HEK293T ELG1-luciferase reporter, luminescence, 16 h; AID 504466; also: % of control where 0% means no effect; nearly all actives have a fitted effect of over 60% in size
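After overnight (16 hr) compound treatment at 37 °C, ELG1-luciferase HEK293T cells were lysed with ONE-Glo; luminescence quantified 30 min later at room temperature.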
FLuc modulator – firefly luciferase modulation, counter-screen for miR-21 project; purified FLuc, Km substrates, luminescence inhibition; Potency, µM (highest dose often 57.5 µM), for the others: at the top dose activity change, negative = inhibition, most hits filed as inhibitors; AID 588342; actives 6.9% (n = 360,000);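 also: plate controls were vehicle for no effect and reference inhibitor for full effect; nearly all actives have a fitted effect of over 55% in size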
Target sequence (P08659 whole entry, looked up): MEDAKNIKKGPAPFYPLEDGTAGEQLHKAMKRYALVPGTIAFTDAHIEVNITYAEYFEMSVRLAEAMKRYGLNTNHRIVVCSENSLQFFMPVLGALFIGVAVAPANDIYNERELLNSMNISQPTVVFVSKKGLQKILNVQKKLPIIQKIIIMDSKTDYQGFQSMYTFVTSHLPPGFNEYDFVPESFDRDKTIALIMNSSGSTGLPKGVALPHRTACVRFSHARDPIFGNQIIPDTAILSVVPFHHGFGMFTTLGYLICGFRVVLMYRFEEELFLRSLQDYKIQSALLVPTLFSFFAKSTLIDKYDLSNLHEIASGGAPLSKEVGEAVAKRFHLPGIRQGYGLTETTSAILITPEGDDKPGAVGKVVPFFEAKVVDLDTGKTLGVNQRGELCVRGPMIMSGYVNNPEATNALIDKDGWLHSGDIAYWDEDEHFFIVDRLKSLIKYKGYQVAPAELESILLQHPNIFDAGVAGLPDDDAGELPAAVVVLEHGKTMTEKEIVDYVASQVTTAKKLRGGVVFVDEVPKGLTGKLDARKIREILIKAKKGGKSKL
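Purified P. pyralis luciferase, 10 nM final, with Km-level 10 uM D-luciferin and 10 uM ATP in 50 mM Tris acetate pH 7.5, 10 mM Mg acetate, 0.01% Tween-20, 0.05% BSA; 6-point qHTS titration about 60 µM downward; luminescence read.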
NPC1 promoter act – activators of NPC1 promoter. Potency, µM (series often up to 9.22 µM), without a hit: at the top dose activation, hits mostly activators. AID 485313. Huh7 NPC1 promoter luciferase reporter, 24 h. actives 2.4% (n = 320,000); also: % of control where 0% means no effect; nearly all actives have a fitted effect of over 60% in size
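Luminescence from an NPC1 promoter-driven luciferase reporter in stably transfected Huh7 cells was measured after 24 h compound treatment at 37 °C, followed by 10 min ambient incubation with luciferase detection reagent.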
* = called active by the depositor; ? = inconclusive; / = no result given; [ ] = dose if it differs, or a comment. Calls follow the shape of the dose curve; as a rule, active = well fitted curve in the direction sought with a large enough effect; inconclusive = small, poorly fitted or top-dose-only effect, or another doubt; inactive = no such curve, though single readings can be large; an effect the other way counts as inactive or inconclusive. Potency is read from the fitted curve at half-maximal effect.

SMILES	SMN2 splice up	Rab9 prom act	ELG1 genotox	FLuc modulator	NPC1 promoter act
O=C1CCC(C(=O)N2CCCCO2)CN1CCc1ccccc1 (configuration not stated)	/	?	?	16.9µM*	?
Cc1cc(C)cc(NC(=O)c2ccc3nc[nH]c3c2)c1	-4.0%	12.8%	9.8%	6.75µM*	11.5%
COc1ccccc1NC(=S)N/N=C/c1cccc(C)c1	?	-2.0%	4.1%	-16.3%	-0.2%
Cc1c(NC(=O)c2ncn[nH]2)cccc1-c1nc2ccccc2s1	8.4%	22.4%	1.4%	4.26µM*	18.9%
Cc1ccn2c(Nc3ccccc3C)c(-c3ccncc3)nc2c1	17.8µM*	-9.8%	1.7%	?	-3.4%
CC1=NOC(=O)/C1=C\c1ccc(-c2cc(Cl)ccc2Cl)o1	21.6%	0.0%	-38.9%	?	-15.9%
COc1ccc(OC)c(CCNC(=O)Cn2ccc3cc(S(=O)(=O)N4CCCCC4)ccc32)c1	/	/	/	-3.1%	/
CN(C(=O)CSc1cn(CC(=O)N2CCCCC2)c2ccccc12)c1ccccc1	/	/	/	2.6%	/
COCC(C)n1c(C)cc(C(=O)Cn2nc(C(=O)O)c3ccccc3c2=O)c1C (configuration not stated)	2.4%	23.2%	?	7.57µM*	-0.4%
Cc1ccc(N(C)C(=O)Cn2ncc3c([nH]c4ccccc43)c2=O)cc1C	/	/	/	-17.6%	/
Cc1ccccc1Nc1nnc(SCC(=O)NCc2ccco2)s1	5.9%	3.5%	-0.2%	3.4%	1.4%
CCc1ccc(C2c3c(oc4ccc(F)cc4c3=O)C(=O)N2c2nc(C)c(C(=O)OC)s2)cc1 (configuration not stated)	4.0%	/	/	-0.2%	/
CC(=O)c1cc(C#N)c(SCc2ccccc2C#N)nc1C	12.8%	2.6%	-0.1%	15.1µM*	-0.1%
CCN(Cc1ccccc1)C(=O)c1ccc(CNS(=O)(=O)c2ccc(C)cc2)cc1	-40.5%	-5.7%	0.7%	4.5%	-1.8%
CCCCNc1c(-c2cccc(-c3cc(C(C)=O)cs3)c2)nc2ccc(C)cn12	/	2.0%	-16.1%	10.7µM*	12.2%
CCOC(=O)c1ccc(NC(=O)CN2C(=O)CSC2=O)cc1	-9.1%	0.9%	1.9%	21.3µM*	-12.8%
Fc1cccc2sc(Nc3nnc(-c4ccco4)o3)nc12	3.55µM*	2.51µM*	2.59µM*	10.7µM*	3.98µM*
Cc1ccccc1CSc1nnc(C)n1N	/	7.5%	2.6%	-2.0%	-1.3%
O=C(Nc1ccc(N2CCOCC2)c(Cl)c1)c1ccc2c(c1)OCCO2	/	6.2%	-1.4%	?	-0.2%
CCC(=O)N1CCN(c2ccc(NC(=O)c3ccc(Br)o3)cc2)CC1	12.7%	1.3%	15.4%	-12.8%	7.6%
CC(C)(C)C(=O)Nc1ccc(-c2csnn2)cc1	/	2.82µM*	?	23.9µM*	?
Cc1ccc2nc(-c3cccc(Br)c3)cc(C(=O)NCC3CCCO3)c2c1 (configuration not stated)	/	3.3%	-11.8%	?	-4.6%
COC(=O)c1ccc(-c2nc3ccccc3o2)cc1	?	0.631µM*	?	1.9µM*	3.55µM*
CCOc1ccccc1NC(=O)c1c(NC(=O)Cc2ccc(OC)cc2)sc2c1CCC2	4.2%	/	/	1.6%	/
CC(C)c1ccc(/C=N\NC(=O)c2ccc(Cn3cccn3)o2)cc1	25.2%	11.1%	9.6%	1.35µM*	?
SMILES	SMN2 splice up	Rab9 prom act	ELG1 genotox	FLuc modulator	NPC1 promoter act
O=C(O)c1ccc(N=NN2CCCCC2)cc1	26.0%	1.26µM*	?	10.7µM*	?
N#C/C(=C/c1ccc(N2CCCCC2)cc1)c1cccc(F)c1	?	3.16µM*	18.4µM*	5.36µM*	3.98µM*
C/C(=N\Nc1nccnc1Cl)c1ccc(O)cc1	/	15.4%	11.5%	?	16.7%
c1ccc(COc2ccc3nocc3c2)cc1	/	2µM*	?	7.57µM*	3.16µM*
CC(C)(C)SCCNC(=O)COc1ccccc1	7.4%	-3.8%	6.7%	-7.4%	-3.5%
CCOC(=O)COc1ccc2c(=O)c(-c3ccccc3)coc2c1	/	-5.4%	1.6%	16.9µM*	-1.0%
COCCN(C(=O)CSc1nnc(Nc2ccc(C)cc2)s1)c1c(N)n(CC(C)C)c(=O)[nH]c1=O	11.8%	-1.0%	2.2%	10.7µM*	-2.0%
CCCN(Cc1ccc(C)cc1)C(=O)c1ccc(CNS(=O)(=O)c2ccc(C(C)=O)cc2)cc1	/	?	0.7%	21.3µM*	?
O[C@H](CNc1ccccn1)c1ccccc1	-8.8%[9.22 µM]	/	/	/	/
CCOC(=O)c1sc(Nc2ccc(C)cc2C)nc1C	-19.1%	-2.6%	20.7%	?	-3.0%
COc1cccc(C(=O)N(Cc2sccc2C)C2CCS(=O)(=O)C2)c1 (configuration not stated)	10.8%	/	/	2.6%	/
CCOC(=O)c1oc2c(c1C)-c1nn(Cc3ccc(Cl)cc3)cc1CC2	8.5%	/	/	-7.0%	/
CC(=O)OC1CCC2(C)C(=CC=C3C2CCC2(C)C3CCC2C(C)/C=C/C(C)C(C)C)C1(C)C (configuration not stated)	1.5%	/	/	/	/
COc1ccc(CCNC(=O)Cn2nc(C)c3c(C)n(-c4ccc(C)cc4)nc3c2=O)c(OC)c1	/	-16.4%	/	-0.4%	-15.8%
NCC1OC(O[C@H]2[C@H](O)[C@@H](OC3C(O)C(N)CC(N)C3OC3OC(CO)C(O)C(O)C3N)O[C@@H]2CO)C(N)C(O)C1O (some centres not stated)	/	-15.7%[46.1 µM]	/	/	-6.2%[46.1 µM]
Cc1cccc(OCC(=O)Nc2cccc(OCc3cc(=O)n4cccc(C)c4n3)c2)c1	/	/	/	-11.2%	/
O=C(Nc1ccc2c(c1)OCO2)c1ccc[n+]([O-])c1	-6.3%	7.3%	1.4%	0.5%	-4.4%
O=C(Nc1ccc2nc3ccccc3nc2c1)c1ccccc1	3.98µM*	0.562µM*	?	1.69µM*	1.41µM*
CC(=O)Nc1ccc2oc(-c3ccccc3Br)nc2c1	11.2µM*	0.447µM*	1.84µM*	2.39µM*	0.891µM*
COc1cc(/C=N/N(c2ccccc2)c2ccccc2)ccc1O	/	-0.5%	0.5%	19µM*	-0.6%
CCC(=O)N1CCc2cc(CNS(=O)(=O)c3ccc(Cl)s3)ccc21	/	/	/	-15.8%	/
Cc1ccc(NC(=O)CSc2c3c(nc4ccccc24)CCCC3)cc1F	-11.3%	/	/	-18.3%	/
Cc1cc(-c2ccc(C(=O)O)s2)cnc1N	12.6µM*	?	?	12µM*	?
C/C(=N/OC(=O)c1ccc(Cl)cc1Cl)c1oc(C)nc1C	/	7.1%	-1.1%	7.57µM*	-3.4%
CCCOc1ccc(-c2csc3nc[nH]c(=O)c23)cc1	/	1.58µM*	?	?	3.16µM*
SMILES	SMN2 splice up	Rab9 prom act	ELG1 genotox	FLuc modulator	NPC1 promoter act
O=C(NCCc1ccccc1)c1ccccc1F	/	0.282µM*	?	?	0.631µM*
CC(=O)Nc1ccc(NCc2cccs2)cc1	/	20.5%	6.1%	-11.9%	12.3%
CCn1cc(Br)c(C(=O)Nc2ccc(F)cc2F)n1	/	?	12.3%	?	?
COc1ccc(-c2csc3nc[nH]c(=O)c23)cc1OC	/	7.4%[1.84 µM]	0.1%	-2.8%	-1.4%
Cc1ccc(Nc2nc(N)nc(CSc3nccn3C)n2)c(C)c1	90.5%	?	14.6µM*	?	?
COc1cc(C(=O)Nc2ccc(S(=O)(=O)Nc3onc(C)c3C)cc2)cc(OC)c1OC	6.0%	5.4%	-0.3%	-2.0%	6.3%

Screening data (PubChem BioAssay)
